Hit rate of the full screen: of about 200,000 compounds, about 18,000 (9%) were called active. Cut-off read from the data, not from the text of the source: active = inhibition above about 50%; inactive = the rest. Only a selection was taken, and actives are over-represented in it overall.

The nature of the test: antileishmanial activity against promastigotes – primary screen (AID 1063).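 Note: promastigotes grown with compound for 44 hours at 28 °C.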 The settings on record: Leishmania major promastigotes, resazurin fluorescence viability; at 10 µM; stronger effect = higher value. In general terms: Resazurin is reduced to fluorescent resorufin, in cell work by metabolically active cells.
On to `Cc1ccc(-c2nnn(CC(=O)N(Cc3ccco3)C(C(=O)NC(C)(C)C)c3ccncc3)n2)o1` (configuration not stated), for which the inhibition is 4.2% (inactive). The value for `O=C(Nn1cnc2ccccc2c1=O)c1ccccc1` was -0.77% (inactive); that for `Cc1ccc(Cn2c(NC(=O)c3ccco3)nc3ccccc32)cc1` was 9.07% (inactive); that for `CCOC(=O)C1=C(CN2CCc3ccccc32)NC(=O)NC1c1cc(C)ccc1C` (configuration not stated) was 11.4% (inactive). On to `CNC(=S)N1N=C(c2ccccc2)CC1c1ccc(Br)cc1` (configuration not stated), for which the inhibition is 99.3% (active). On to `CCN(CC)N=Nc1cccc(NC(C)=O)c1`, for which the inhibition was -3.03% (inactive). The value for `N/C(=N\OC(=O)COc1ccc([N+](=O)[O-])cc1)c1ccc(Br)cc1` was -2.89% (inactive). The value for `Cc1cccc(CC(=O)N2CCN=C2SCc2ccc([N+](=O)[O-])cc2)c1` was 88.4% (active); that for `Cc1cc(C)cc(NC(=O)COC(=O)c2cc(C)oc2C)c1` was -1.77% (inactive). The value for `Cc1cccc(OCC(O)Cn2c(=N)n(CCN3CCOCC3)c3ccccc32)c1` (configuration not stated) was 10.1% (inactive); that for `Cc1cccc(NC(=O)c2cc([N+](=O)[O-])ccc2N2CCN(C)CC2)c1` was -0.64% (inactive). Consider `Cc1onc(C(=O)NN)c1C(=O)N1CCN(C(c2ccccc2)c2ccccc2)CC1`, for which the inhibition was -5.09% (inactive). In the case of `O=C(CN1CCCC1)N1CCN(c2ccccc2)CC1` it was -4.42% (inactive). In the case of `Cc1ccc(CC2CC(=O)N(c3nc(C)cc(C)n3)C2=O)cc1` (configuration not stated) it was -5.05% (inactive); in that of `Cc1ccc(S(=O)(=O)C(C#N)c2nc3ccccc3nc2N2CCCC2)cc1C` (configuration not stated), -2.26% (inactive).

On to `CN(C)CCN=c1cc(-c2ccccc2)oc2ccc(Cl)cc12`, for which the inhibition was 63% (active). For the compound `CCN(CC)Cc1nc2sc(C)c(C)c2c(=O)[nH]1`, the inhibition was -6.68% (inactive). With `O=C(O)c1ccc(N/N=C/c2cn(-c3ccccc3)nc2-c2cccs2)cc1`, the inhibition is 46.2% (inactive). In the case of `C#CCNC(=O)C1=C[C@@H](c2ccccc2)[C@H](CCCO)[C@@H](OCC)O1` it was -3.12% (inactive); in that of `Cc1ccc(SCCC(=O)NC(C(C)C)C(C)C)cc1`, 59.5% (active); in that of `O=C(c1ccccc1)c1ccc2nc(N3CCCCC3)c3nncn3c2c1`, -0.8% (inactive). The value for `O=C(Cn1c(-c2cscn2)nc2ccccc21)Nc1ccc(Cl)cc1` was 16.4% (inactive); that for `CCOc1ccccc1C(=O)NCCCn1ccnc1` was 0.51% (inactive). In the case of `Cc1c(-c2ccccc2)n[nH]c1C(=O)N=Nc1c(O)[nH]c2ccccc12` it was 4.35% (inactive); in that of `CC(=O)N1c2ccccc2N(Cc2ccc([N+](=O)[O-])cc2)C(=O)C1(C)C`, 51.9% (active). For `O=C1NC2(CCCCCC2)C(=O)N1CCS(=O)(=O)Oc1ccccc1`, the inhibition is -10.5% (inactive).

For `CC(C)(C)c1ccc(C(=O)CSc2ncn[nH]2)cc1`, the inhibition was -1.37% (inactive).

For the compound `Cc1[nH]n(-c2cccc(Cl)c2)c(=O)c1-c1ccc(Cl)cc1`, the inhibition is 53.3% (active). The value for `CC(=O)Nc1cccc(/C(C)=N/NC(=O)c2c(-c3ccccc3Cl)noc2C)c1` was 3.3% (inactive). In the case of `CC(c1ccco1)N(C(=O)COc1ccccc1[N+](=O)[O-])c1ccccn1` (configuration not stated) it was 1.39% (inactive); in that of `O=C(Cc1ccccc1)NNC(=O)C1CCN(c2ncccn2)CC1`, -9.12% (inactive). Turning to `COc1ccc(C(CCNCc2ccccc2F)c2ccc(F)cc2)cc1` (configuration not stated), the inhibition was 78.9% (active). On to `COC(=O)C(NS(=O)(=O)c1ccc(F)cc1)c1ccccc1` (configuration not stated), for which the inhibition was -1.84% (inactive).

For the compound `Cc1ccc(NC(=O)Nc2nnc(-c3ccncc3)s2)cc1`, the inhibition is 12.8% (inactive).

For the compound `COc1cccc(-c2nn(C)c3sc(C(=O)N4CCN(c5ccccc5)CC4)cc23)c1`, the inhibition is 20.1% (inactive).

As to `C=CCn1c(CCNC(=O)c2ccccc2F)nnc1SCC(=O)Nc1ccc(OC)cc1`, the inhibition was 3.89% (inactive).

With `O=C(CN1C(=O)NC2(CCCC2)C1=O)NCC1CCCO1` (configuration not stated), the inhibition was -4.12% (inactive). The value for `CC(=O)c1cnc(-c2ccccc2)s1` was -5.94% (inactive).

Turning to `Cc1cc(C)cc(C(=O)N(CCc2ccccc2)C2=CC3CCC(C2)N3C)c1` (configuration not stated), the inhibition was 3.61% (inactive). In the case of `COc1ccc(C(=O)Nc2nc(-c3ccc(S(=O)(=O)N4CCOCC4)cc3)cs2)cc1` it was 80.4% (active); in that of `Cc1cc(C)c([N+](=O)[O-])cc1-c1ccc(/C=N/NC(=O)c2nonc2N)o1`, 14.1% (inactive); in that of `O=C(Nc1ccc2oc(-c3ccccc3F)nc2c1)c1ccco1`, 9.45% (inactive). Consider `Cc1ccccc1CN1CCN(CC(=O)NCc2ccccn2)C1=O`, for which the inhibition is -4.22% (inactive).

In the case of `CCNC(=O)COC(=O)CCNC(=O)c1cccc(C)c1`, the inhibition was -5.94% (inactive).

As to `c1ccc(-c2cc(N3CCCCC3)c3ccccc3n2)cc1`, the inhibition was 43.1% (inactive). Turning to `CC(C(=O)NCC1CCCCC1)N(C)Cc1cccc(Cl)c1` (configuration not stated), the inhibition is -1.13% (inactive). Regarding `Oc1ccc(CNc2ccccc2O)cc1`, the inhibition is 98.9% (active). As to `CC(=O)NC1(c2ccc(F)cc2)CCN(C(=O)c2c(F)cccc2F)CC1`, the inhibition was -1.81% (inactive). The value for `COc1ccc(CN(C)Cc2nc3cc(OC)c(OC)cc3c(=O)[nH]2)c(OC)c1` was 1.39% (inactive). In the case of `Cc1cc(C(=O)Cn2cnc3cc([N+](=O)[O-])ccc3c2=O)c(C)n1CC1CCCO1` (configuration not stated) it was -3.96% (inactive). For `CCCc1nnc(SCC(=O)N2C(C)CCCC2C)n1CC` (configuration not stated), the inhibition was -8.2% (inactive).

Regarding `CCNS(=O)(=O)c1ccc(NC(=O)c2cncc(Br)c2)cc1`, the inhibition was 50.3% (active). The value for `COc1ccc(C/C(C)=N/NC(=O)c2cc(C)oc2C)cc1` was 2.67% (inactive); that for `COC(=O)c1ccc(CN2CCN(CCCc3ccccc3)C(CCO)C2)cc1` (configuration not stated) was 83.9% (active); that for `O=C(/C=C/c1ccccc1)Oc1coc(CSc2ncccn2)cc1=O` was -7.34% (inactive). The value for `Cc1ccc(Cl)c(NC(=O)CN(C)CC(=O)Nc2ccc(F)c(F)c2F)c1Cl` was 0.59% (inactive); that for `COc1ccc(C(=O)OCC(=O)NCC2CCCO2)cc1[N+](=O)[O-]` (configuration not stated) was -1.01% (inactive). The value for `O=C(NC(Nc1nc2ccc([N+](=O)[O-])cc2s1)(C(F)(F)F)C(F)(F)F)c1ccccc1` was 100% (active); that for `Cc1cc2nc(C(F)(F)F)cc(-c3cccs3)n2n1` was 2.4% (inactive); that for `N/C(=N\OC(=O)CCC1CCCCC1)c1ccccn1` was -4.7% (inactive). On to `O=C(N/N=C/c1ccccn1)c1ccc(S(=O)(=O)N2CCCCCC2)cc1`, for which the inhibition was -3.79% (inactive).

Regarding `CCOC(=O)N1CCN(CC(=O)Nc2ccc(F)cc2)CC1`, the inhibition was -5.71% (inactive). The value for `O=C(Nc1ccc2c(c1)CCC2)c1cccc(S(=O)(=O)N2CCN(c3ccc(F)cc3)CC2)c1` was 24.5% (inactive); that for `CCOC(=O)c1cnc2[nH]c3ccccc3n2c1=O` was 7.85% (inactive). The value for `Cc1ccc(C)c(NC(=O)CSc2nnc(Cc3cccn3C)n2-c2ccc(F)cc2)c1` was -0.8% (inactive); that for `Cc1cc2c(cc1C)[n+](C)cn2CC(O)COCC1CC=CCC1` (configuration not stated) was -1.67% (inactive); that for `O=[N+]([O-])c1cc(C(F)(F)F)ccc1NN=C1CCCC1` was -5.08% (inactive).

Regarding `Cc1cc(C)c(S(=O)(=O)NCCCN2CCOCC2)cc1Br`, the inhibition is 94.6% (active). `CC(=O)N1CCN(S(=O)(=O)c2c(F)cc(F)c(Cl)c2F)CC1`: the inhibition is 0.83% (inactive). Take `Cn1c(=O)c2c(ncn2CC(=O)N/N=C/c2cn[nH]c2-c2ccc(F)cc2)n(C)c1=O`: the inhibition is -7.31% (inactive). Regarding `CCOC(=O)C1=C(CC)Nc2ccccc2N=C1NC(=O)c1cccc(S(=O)(=O)N2CCCC2)c1`, the inhibition is 72% (active). Consider `CCOC(=O)C1(CCOC)CCN(Cc2ccc(C(=O)OC)cc2)CC1`, for which the inhibition was 81.1% (active).

Regarding `O=C(/C=C/c1ccccc1[N+](=O)[O-])OC1CCCCC1=O` (configuration not stated), the inhibition was -5.55% (inactive).

`CCCSC(=S)NC1CCS(=O)(=O)C1` (configuration not stated): the inhibition is 100% (active). The value for `O=C(Nc1ccc(N2CCN(C(=O)c3cccs3)CC2)cc1)c1cccnc1Cl` was 16.4% (inactive); that for `Cc1cc(C)c(NC(=O)CS(=O)CC(=O)Nc2cccnc2)c(C)c1` (configuration not stated) was -5.42% (inactive). The value for `CN(C)S(=O)(=O)c1cc(NC(=O)CN2C(=O)NC3(CCCc4ccccc43)C2=O)ccc1Cl` (configuration not stated) was 57.4% (active); that for `O=C(Nc1ccc(S(=O)(=O)N2CCCC2)cc1Cl)C1=COCCO1` was 13.3% (inactive); that for `CCC1CCCCN1CCCNC(=O)C1CCC(Cn2c(=O)[nH]c3ccccc3c2=O)CC1` (configuration not stated) was -4.5% (inactive). In the case of `Cc1nnc(SCC(=O)NNC(=O)c2ccc(Cl)cc2)n1CC1CCCO1` (configuration not stated) it was -2.51% (inactive). Turning to `S=C(NCC1CCCO1)N1CCN(c2ccc(Cl)c(Cl)c2)CC1` (configuration not stated), the inhibition was 17.8% (inactive). In the case of `CCCNC(=O)CN(Cc1ccccc1F)S(=O)(=O)c1ccc(C)cc1` it was 100% (active). The value for `COc1ccccc1CSc1nc2ccccc2[nH]1` was -3.47% (inactive); that for `COc1ccc(NC(=S)NCCN2CCC(C)CC2)cc1` was 23.9% (inactive). In the case of `CSCCNCc1cn(-c2ccc(F)cc2F)nc1-c1ccccc1C` it was 15.5% (inactive); in that of `CCOc1c(OC)cc(C2C(C#N)=C(N)Oc3n[nH]c(-c4ccncc4)c32)cc1OC` (configuration not stated), 6.78% (inactive). `Cn1cnnc1Sc1ccc(S(C)(=O)=O)cc1[N+](=O)[O-]`: the inhibition was -6.44% (inactive). In the case of `CN(c1ccccc1)S(=O)(=O)c1cc(C(=O)OCC(=O)N2CCN(C(=O)c3ccco3)CC2)ccc1Cl` it was -3.3% (inactive). In the case of `CCOC(=O)C1=C(C)N=c2s/c(=C\C(=O)OC)c(=O)n2C1c1ccc(OC)cc1` (configuration not stated) it was 18.8% (inactive). In the case of `CC(C)(C)NC(=O)CN1CCC(NC(=O)C23CC4CC(CC(C4)C2)C3)CC1` it was 3.92% (inactive); in that of `CC1CCCN(S(=O)(=O)c2ccc(N(C(=O)c3cnccn3)C(C(=O)NC3CCCCC3)c3cccs3)cc2)C1` (configuration not stated), 69.2% (active); in that of `CC(C)C(NC(=O)C1CCC(C(C)(C)C)CC1)C(=O)NCCCN1CCCCC1` (configuration not stated), 4.42% (inactive).

The inhibition is the drop in the measured response relative to a control, in per cent.

The record behind these values is PubChem BioAssay AID1063 (University of Pittsburgh Molecular Library Screening Center, 2008).
